MazEF act: increases E. coli MazEF RNase cleavage of RNA; P0AE70; FAM/BHQ RNA-DNA oligo cleavage fluorescence, 5 h; activation, % at 20 µM; 350,000 tested, 0.32% active; in the data active means activation above about 50%
Autofluor counter: compound fluorescence in toxin protease inhibitor counterscreen. compound autofluorescence counterscreen, microsphere flow cytometry; hits give high values. fluorescence intensity (concentration not given with the values). 360,000 tested, 3.1% active. AID 624483; in the data active means fluorescence intensity above about 16000; inconclusive means no clear call, values can overlap the other calls
BoNT-F LC inh: blocks Botulinum neurotoxin F light chain protease. Multiplex microsphere protease cleavage assay, flow cytometry. AID 588497. 360,000 tested, 0.22% active. inhibition, % at 10 µM; in the data active means inhibition above about 35%, passing the limit was not always enough; inconclusive means no clear call, values can overlap the other calls; further: plate controls were buffer without enzyme for full effect and enzyme alone for no effect
PriA SSB inh: blocks PriA binding to SSB C-terminal tail. AID 1272365. 430,000 tested, 0.6% active. AlphaScreen SSBct-PriA binding, biotinylated peptide. inhibition, % at 33 µM; in the data active means inhibition mostly above about 37%, no sharp cut-off; inactive means mostly below about 20%;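 further: plate controls were negative control peptide for no effect and reference peptide for full effect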
BoNT A protease: blocks Botulinum neurotoxin A light chain protease | multiplex microsphere protease substrate cleavage, flow cytometry | inhibition, % at 10 µM | 360,000 tested, 0.17% active | AID 588499; further: plate controls were buffer without enzyme for full effect and enzyme alone for no effect
Anthrax LF inh2: blocks Bacillus anthracis lethal factor protease; P15917; multiplex microsphere protease cleavage assay, LF; inhibition, % at 10 µM; 360,000 tested, 0.12% active; further: plate controls were buffer without enzyme for full effect and enzyme alone for no effect
Target sequence (P15917 whole entry, looked up): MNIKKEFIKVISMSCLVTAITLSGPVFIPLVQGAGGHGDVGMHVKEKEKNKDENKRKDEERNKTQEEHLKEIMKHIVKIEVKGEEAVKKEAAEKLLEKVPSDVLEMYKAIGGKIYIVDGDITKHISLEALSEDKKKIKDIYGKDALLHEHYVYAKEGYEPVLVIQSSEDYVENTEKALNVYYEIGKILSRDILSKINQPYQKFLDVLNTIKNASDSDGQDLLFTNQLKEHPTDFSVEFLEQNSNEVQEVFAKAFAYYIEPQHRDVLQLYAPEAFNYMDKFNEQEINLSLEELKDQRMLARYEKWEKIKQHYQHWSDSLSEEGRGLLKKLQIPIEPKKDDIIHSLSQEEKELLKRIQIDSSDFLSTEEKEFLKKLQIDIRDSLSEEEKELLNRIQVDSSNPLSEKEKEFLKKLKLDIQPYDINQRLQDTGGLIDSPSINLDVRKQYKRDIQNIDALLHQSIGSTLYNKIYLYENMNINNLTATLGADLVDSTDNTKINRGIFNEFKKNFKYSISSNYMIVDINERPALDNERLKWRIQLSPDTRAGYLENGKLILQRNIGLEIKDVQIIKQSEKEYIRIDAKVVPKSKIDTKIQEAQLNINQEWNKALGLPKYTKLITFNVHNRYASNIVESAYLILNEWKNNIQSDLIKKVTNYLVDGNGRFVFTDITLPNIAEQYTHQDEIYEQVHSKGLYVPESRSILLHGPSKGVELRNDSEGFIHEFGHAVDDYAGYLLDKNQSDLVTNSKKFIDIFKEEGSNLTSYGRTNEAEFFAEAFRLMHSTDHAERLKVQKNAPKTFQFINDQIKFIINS
Starred values were filed as active, the others as inactive; ? = inconclusive; . = no result given; ! = repeats disagree. An excerpt weighted towards active compounds, which were near 3.3% of everything screened. Unless noted, no stated cut-off is given here; in the data, active means inhibition above about 30%; inconclusive means no clear call, values can overlap the other calls; inactive means below that.

SMILES	MazEF act	Autofluor counter	BoNT-F LC inh	PriA SSB inh	BoNT A protease	Anthrax LF inh2
Cc1ccc(S(=O)(=O)N2CCOC23CCN(C(=O)c2c(F)cccc2Cl)CC3)cc1	.	.	.	-1	.	.
C=CCn1c(SCc2c(C)noc2C)nc2sc3c(c2c1=O)CCCC3	4	10261	-10	-21	-1	-4
CC1(C(=O)O)CCC(C(=O)NC2CCCCCC2)C1(C)C (centres undefined)	13	21823*	3	-6	5	1
CCc1nnc(NC(=O)Nc2ccccc2OC)s1	1	22103*	1	-14	?	-7
CC(C)C(=O)N1CCc2ccc(NC(=O)c3cc4ccccc4oc3=O)cc2C1	.	.	.	-7	.	.
COc1cc(CN2CCC(C(=O)N3CCC(C)CC3)CC2)cc(Br)c1O	3	10990	6	-10	-1	4
Clc1ccc(CNc2ccc(CNc3ncn[nH]3)cc2)cc1	10	9836	-5	2	0	-1
CC(C)CNC(=O)CSc1nc2nn(-c3ccccc3)c(=O)c-2c2n1CCCCC2	-4	4942	-1	-10	-1	-2
COC(=O)[C@H](CCSC)NC(=O)NCc1ccc(S(N)(=O)=O)cc1	3	11406	-8	-11	-1	-3
N#CC1=C2SCN(Cc3ccco3)CN2C(=O)CC1c1ccc(Cl)cc1 (centres undefined)	-2	22500*	2	-20	3	1
CC1CC(C)CN(CCCNC(=O)c2ccc3nc(N4CCCCC4)sc3c2)C1 (centres undefined)	12	6230	-8	-7	-1	-2
COc1ccc(CCNC(=O)CSc2ncc(CO)n2Cc2ccc3c(c2)OCO3)cc1OC	.	.	.	-10	.	.
CC(=NOC(=O)c1ccc(Cl)cc1)c1nccs1	.	3722	1	-13	-1	-2
Cc1nnc(N2C(=O)C(O)=C(C(=O)c3ccco3)C2c2ccc(C(C)(C)C)cc2)s1 (centres undefined)	192*	3438	-11	-5	0	0
O=C(CSc1ncnc2c1[nH]c1ccccc12)Nc1ccccc1Br	.	.	.	-32	.	.
CCCCOC(=O)c1ccc(NC(=O)c2ccoc2C)cc1	-5	20473*	1	-22	0	-4
CCCCn1nnc(NC(=O)Cc2ccc(Cl)cc2)n1	-16	3246	3	-9	0	1
O=C(NC1CCCCCC1)C1C2C=CC3(CN(Cc4cccnc4)C(=O)C13)O2 (centres undefined)	13	6194	2	-13	0	-5
CN(C)C(=O)CSc1nnc(-c2ccc(S(=O)(=O)N3CCCC3)cc2)n1C	-25	3290	-9	-10	0	-2
CCOC(=O)C1CCCN(C(=O)c2nnn(-c3ncc(C)s3)c2C)C1 (centres undefined)	.	.	.	-2	.	.
O=C(CSc1ccc2ccccc2n1)Nc1ccccc1C(F)(F)F	.	.	.	-11	.	.
O=C(NC1CC1)c1cccc(Nc2ccc(-c3ccc4c(c3)OCCO4)nn2)c1	-2	21941*	3	-9	4	-3
COc1ccc(N(C(=O)c2snc(C(N)=O)c2N)C(C(=O)NC2CCCCC2)c2ccc(F)cc2)c(OC)c1 (centres undefined)	-3	3567	4	-27	3	-2
COc1ccccc1/C=C/CN1CCOCC1	7	22191*	-2	-1	1	-4
Cc1cc2cc(CNC(=O)NC3CCCCC3)ccc2n1C	3	2076	-132	45*!	23	-107
SMILES	MazEF act	Autofluor counter	BoNT-F LC inh	PriA SSB inh	BoNT A protease	Anthrax LF inh2
CNC(=O)CSc1nc2nn(-c3ccccc3)c(=O)c-2c2n1CCCCC2	-13	21375*	-2	-11	-3	-1
Cc1cc(Nc2ccccc2N2CCOCC2)n2ncnc2n1	2	16563*	-1	-3	0	-2
CCOC(=O)c1sc2cccc(F)c2c1N	16	22763*	0	-24	?	-7
Cc1cccc(-n2ncc3c(=O)[nH]c(SCc4ccccn4)nc32)c1	.	.	.	-5	.	.
COc1ccc(NC(=S)Nc2ccc(N)c([N+](=O)[O-])c2)cc1	6	7678	-24	39*	1	-16
O=C(COC(=O)c1ccc(Br)o1)Nc1nc2ccccc2s1	5	16288*	-3	-4	0	-1
Cc1ccc(NCc2nc3ccccc3n2C)cc1	2	3179	-4	6	0	-2
O=C(c1cccs1)N1CCN(C(=O)C2CCCO2)CC1 (centres undefined)	7	19685*	-1	-1	0	2
CN(c1ccccc1)C(c1ccc(F)cc1)c1nnnn1C1CCCC1 (centres undefined)	-2	23833*	-8	-27	?	-5
CC1CCN(Cc2c(C(=O)NN=Cc3cc(Cl)ccc3O)nnn2-c2nonc2N)CC1	.	.	.	-4	.	.
O=C(NCC12CC3CC(CC(C3)C1)C2)c1nc2ncccn2n1	96*	19103*	0	-6	2	-8
CCN(CC)C(=O)Oc1ccc2ccccc2c1Cl	-3	2249	-7	-28	0	0
CCOC(=O)c1ccc(-c2ccc(/C=C(/C#N)C(=O)Nc3nccs3)o2)cc1	.	.	.	-5	.	.
Cc1ccc(CNC(=O)C(=O)NCC2CCN(C(C)C)CC2)cc1	.	.	.	-30	.	.
CN(C)CCCN(C(=O)c1cc(-c2cccs2)nc2ccccc12)c1nc2ccc(F)cc2s1	-5	5913	0	41*	0	2
Cc1nn(C)c(Cl)c1NC(=O)OCc1ccc(F)cc1	3	8567	4	-4	2	14
COc1ccccc1CNC(=O)C1CCN(C(=O)N(C)C)CC1	-6	20518*	1	-8	0	-2
Cc1ccc(NC(=O)c2nnn(CC(=O)Nc3ccccc3)c2N)cc1C	-55	4835	-13	19	0	-5
Cc1ccc(N(Cc2ccccc2)C(=O)c2ccc(S(=O)(=O)N3CCOCC3)cc2)cc1	-3	27784*	-177	10	-121	-24
COc1ccc(C2=Nn3c(nnc3-c3cccnc3)SC2)cc1	10	9427	-4	-6	0	1
Cn1c(=O)c2c(nc(NCCCN3CCOCC3)n2Cc2ccc(Cl)cc2)n(C)c1=O	6	?	-8	-12	2	?
O=C(N/N=C/c1ccc(Cl)cc1Cl)Nc1ccccc1	25	20342*	9	.	6	-13
Cc1ccc(NC(=O)c2cc(-c3ccc(F)cc3)on2)cc1C	-7	3945	3	4	-1	-4
O=C(CCn1cnc2c([nH]c3ccc(F)cc32)c1=O)N1CCN(c2cccc(C(F)(F)F)c2)CC1	.	.	.	-15	.	.
CCC(=NCc1cccnc1)c1c(O)n(-c2ccccc2C)c(=O)[nH]c1=O	-6	3658	?	-8	3	10
COc1ccccc1NC(=O)CSc1ccc(-c2ccccn2)nn1	10	4496	-11	89*!	0	-1
COc1ccc(S(=O)(=O)N2CCC3(CC2)OCCN3S(=O)(=O)c2cccs2)cc1OC	5	20013*	-85	-10	-63	-16
CCn1nnc(NC(=O)c2cc3ccccc3o2)n1	5	21445*	2	-7	2	4
Cn1nc(C(F)(F)F)c(C(=O)Nc2ccc(F)cc2F)c1Sc1ccc(C(F)(F)F)cc1	-7	22356*	2	-26	2	-1
CCn1c(SCC(=O)Nc2cccc(OC)c2)nnc1-c1ccc(Cl)cc1	12	21821*	3	-11	?	3

High-throughput results deposited in PubChem by several laboratories.
